# In publication PMC7862700, “An all-to-all approach to the identification of sequence-specific readers for epigenetic DNA modifications on cytosine”:
# What was measured:
# Assay in all cases: DAPPL (digital affinity profiling via proximity ligation, sequencing); 10 mM Tris-HCl pH 7.5, 50 mM NaCl, 1 mM DTT, 4% glycerol, room temperature, 30 min; GST-TFs on glutathione beads, 16-mer random dsDNA library, 0.1% formaldehyde crosslink after washing; high values mean tight binding
# FLI1 = molecular target: T1, FLI1 (Homo sapiens, UniProt Q01543 1-452); settings: protein: recombinant; tags: N-terminal GST; dsDNA, one strand shown
# T1 sequence: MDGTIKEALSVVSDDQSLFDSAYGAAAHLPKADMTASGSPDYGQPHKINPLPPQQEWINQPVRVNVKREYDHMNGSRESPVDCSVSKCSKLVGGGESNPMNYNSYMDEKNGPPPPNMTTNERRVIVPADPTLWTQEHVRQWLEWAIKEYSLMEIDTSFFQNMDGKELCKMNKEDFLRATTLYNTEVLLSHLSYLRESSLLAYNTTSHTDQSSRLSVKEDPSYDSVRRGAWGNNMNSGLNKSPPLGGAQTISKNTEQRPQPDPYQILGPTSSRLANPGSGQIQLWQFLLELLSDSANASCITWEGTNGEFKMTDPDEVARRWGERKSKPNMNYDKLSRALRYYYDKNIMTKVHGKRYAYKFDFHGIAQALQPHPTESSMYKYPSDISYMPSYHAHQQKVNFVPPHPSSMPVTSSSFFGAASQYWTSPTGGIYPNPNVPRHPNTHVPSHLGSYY
# In short: (§1)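 Beads coated with glutathione captured GST-fused human transcription factors that had been expressed in yeast, and the factors were then given DNA barcodes and pooled with a tag-only sample. The pools were incubated with 200 nmole of a random double-stranded 16-mer DNA library in Tris/NaCl/DTT/glycerol buffer for 30 min at room temperature, washed, crosslinked with 0.1% formaldehyde and proximity-ligated with BsaI/T4 ligase at 37 °C for 1 h. PCR amplification and Illumina NextSeq500 sequencing came last. Binding signal is each hexamer's read frequency for a factor divided by its frequency for the tag-only sample.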
# ELK1 = molecular target: T2, ELK1 (Homo sapiens, UniProt P19419 1-428); settings: protein: recombinant; tags: N-terminal GST; dsDNA, one strand shown
# T2 sequence: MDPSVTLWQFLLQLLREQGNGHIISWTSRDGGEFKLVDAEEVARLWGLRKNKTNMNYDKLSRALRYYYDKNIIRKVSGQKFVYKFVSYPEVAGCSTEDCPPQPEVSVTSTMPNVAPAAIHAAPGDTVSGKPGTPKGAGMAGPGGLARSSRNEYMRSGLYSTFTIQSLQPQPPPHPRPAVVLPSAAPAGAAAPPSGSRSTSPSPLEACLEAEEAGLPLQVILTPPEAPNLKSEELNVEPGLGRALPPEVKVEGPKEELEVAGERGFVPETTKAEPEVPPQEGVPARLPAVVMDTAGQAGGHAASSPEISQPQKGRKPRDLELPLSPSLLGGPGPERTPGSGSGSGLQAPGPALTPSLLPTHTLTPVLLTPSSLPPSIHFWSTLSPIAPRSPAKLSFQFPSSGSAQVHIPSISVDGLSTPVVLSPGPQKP
# In short: as §1
# GABPA = molecular target: T3, GABPA (Homo sapiens, UniProt Q06546 1-454); settings: protein: recombinant; tags: N-terminal GST; dsDNA, one strand shown
# T3 sequence: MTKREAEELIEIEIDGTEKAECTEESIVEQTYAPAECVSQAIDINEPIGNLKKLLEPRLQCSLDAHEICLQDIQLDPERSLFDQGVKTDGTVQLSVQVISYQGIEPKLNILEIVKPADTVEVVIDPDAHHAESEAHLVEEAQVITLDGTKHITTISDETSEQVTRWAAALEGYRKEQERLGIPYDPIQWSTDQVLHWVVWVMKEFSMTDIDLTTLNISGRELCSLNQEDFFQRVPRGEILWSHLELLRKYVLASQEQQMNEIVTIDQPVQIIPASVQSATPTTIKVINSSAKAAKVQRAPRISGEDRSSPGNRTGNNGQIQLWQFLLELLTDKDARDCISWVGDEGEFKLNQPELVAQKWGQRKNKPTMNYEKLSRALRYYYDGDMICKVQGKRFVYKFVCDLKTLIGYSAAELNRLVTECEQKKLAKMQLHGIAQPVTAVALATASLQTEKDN
# In short: as §1
# ERG = molecular target: T4, ERG (Homo sapiens, UniProt P11308 1-479); settings: protein: recombinant; tags: N-terminal GST; dsDNA, one strand shown
# T4 sequence: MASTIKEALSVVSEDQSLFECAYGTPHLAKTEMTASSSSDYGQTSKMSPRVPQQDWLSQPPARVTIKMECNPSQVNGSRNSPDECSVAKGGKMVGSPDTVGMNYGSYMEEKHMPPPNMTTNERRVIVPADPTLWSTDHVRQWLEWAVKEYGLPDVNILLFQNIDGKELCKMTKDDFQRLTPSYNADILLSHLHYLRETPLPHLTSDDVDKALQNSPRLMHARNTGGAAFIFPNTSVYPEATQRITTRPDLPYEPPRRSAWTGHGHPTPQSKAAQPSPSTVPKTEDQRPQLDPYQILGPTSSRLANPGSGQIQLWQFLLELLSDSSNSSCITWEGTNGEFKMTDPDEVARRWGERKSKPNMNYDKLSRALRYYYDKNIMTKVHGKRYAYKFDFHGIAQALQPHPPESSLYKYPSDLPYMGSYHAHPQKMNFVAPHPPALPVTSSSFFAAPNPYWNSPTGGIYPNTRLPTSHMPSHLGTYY
# In short: as §1
# ELF1 = ELF1 (Homo sapiens, UniProt P32519 1-619); settings: protein: recombinant; tags: N-terminal GST; dsDNA, one strand shown
# In short: as §1
# EHF = molecular target: T5, EHF (Homo sapiens, UniProt Q9NZC4 1-300); settings: protein: recombinant; tags: N-terminal GST; dsDNA, one strand shown
# T5 sequence: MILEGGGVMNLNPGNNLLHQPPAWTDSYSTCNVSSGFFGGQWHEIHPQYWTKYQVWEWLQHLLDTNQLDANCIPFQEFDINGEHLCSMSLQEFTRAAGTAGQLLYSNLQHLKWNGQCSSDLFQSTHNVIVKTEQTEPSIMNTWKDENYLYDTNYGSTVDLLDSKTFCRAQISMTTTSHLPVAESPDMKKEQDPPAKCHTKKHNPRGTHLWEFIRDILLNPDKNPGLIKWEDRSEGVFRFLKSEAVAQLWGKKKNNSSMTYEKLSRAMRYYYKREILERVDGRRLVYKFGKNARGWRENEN
# In short: as §1
# SPI1 = SPI1 (Homo sapiens, UniProt P17947 1-270); settings: protein: recombinant; tags: N-terminal GST; dsDNA, one strand shown
# In short: as §1
# SPIB = SPIB (Homo sapiens, UniProt Q01892 1-262); settings: protein: recombinant; tags: N-terminal GST; dsDNA, one strand shown
# In short: as §1
# ELK3 = molecular target: T6, ELK3 (Homo sapiens, UniProt P41970 1-407); settings: protein: recombinant; tags: N-terminal GST; dsDNA, one strand shown
# T6 sequence: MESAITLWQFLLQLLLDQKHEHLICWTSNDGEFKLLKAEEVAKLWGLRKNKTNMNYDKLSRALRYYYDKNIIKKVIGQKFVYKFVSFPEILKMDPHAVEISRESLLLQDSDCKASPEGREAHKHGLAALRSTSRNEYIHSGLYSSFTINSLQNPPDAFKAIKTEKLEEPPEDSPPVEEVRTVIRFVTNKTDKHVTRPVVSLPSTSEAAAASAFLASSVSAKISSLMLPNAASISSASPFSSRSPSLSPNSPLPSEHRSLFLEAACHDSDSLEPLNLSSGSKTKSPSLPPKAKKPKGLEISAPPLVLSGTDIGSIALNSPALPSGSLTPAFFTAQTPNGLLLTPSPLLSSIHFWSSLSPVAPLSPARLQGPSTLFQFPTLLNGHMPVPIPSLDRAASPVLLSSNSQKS
# In short: as §1
# FEV = molecular target: T7, FEV (Homo sapiens, UniProt Q99581 1-238); settings: protein: recombinant; tags: N-terminal GST; dsDNA, one strand shown
# T7 sequence: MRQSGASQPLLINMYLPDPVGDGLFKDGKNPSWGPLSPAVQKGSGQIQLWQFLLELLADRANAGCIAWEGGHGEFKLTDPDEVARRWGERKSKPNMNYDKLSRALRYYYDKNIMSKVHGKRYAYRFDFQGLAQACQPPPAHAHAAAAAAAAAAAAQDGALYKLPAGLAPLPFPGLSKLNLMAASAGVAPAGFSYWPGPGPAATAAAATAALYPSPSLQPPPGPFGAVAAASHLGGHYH
# In short: as §1
# ETV5 = ETV5 (Homo sapiens, UniProt P41161 1-510); settings: protein: recombinant; tags: N-terminal GST; dsDNA, one strand shown
# In short: as §1
# HSF1 = HSF1 (Homo sapiens, UniProt Q00613 1-529); settings: protein: recombinant; tags: N-terminal GST; chain copies: 3; dsDNA, one strand shown
# In short: as §1
# SPIC = molecular target: T8, SPIC (Homo sapiens, UniProt Q8N5J4 1-248); settings: protein: recombinant; tags: N-terminal GST; dsDNA, one strand shown
# T8 sequence: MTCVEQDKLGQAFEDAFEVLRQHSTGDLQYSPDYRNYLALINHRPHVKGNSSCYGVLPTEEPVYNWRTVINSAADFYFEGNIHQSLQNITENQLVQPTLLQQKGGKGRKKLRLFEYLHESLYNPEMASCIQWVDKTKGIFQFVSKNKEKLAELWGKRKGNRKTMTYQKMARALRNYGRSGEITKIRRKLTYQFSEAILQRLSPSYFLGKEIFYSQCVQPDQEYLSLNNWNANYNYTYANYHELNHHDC
# In short: as §1
# ELF4 = ELF4 (Homo sapiens, UniProt Q99607 1-663); settings: protein: recombinant; tags: N-terminal GST; dsDNA, one strand shown
# In short: as §1
# ELK4 = molecular target: T9, ELK4 (Homo sapiens, UniProt P28324-2 1-405); settings: protein: recombinant; tags: N-terminal GST; dsDNA, one strand shown
# T9 sequence: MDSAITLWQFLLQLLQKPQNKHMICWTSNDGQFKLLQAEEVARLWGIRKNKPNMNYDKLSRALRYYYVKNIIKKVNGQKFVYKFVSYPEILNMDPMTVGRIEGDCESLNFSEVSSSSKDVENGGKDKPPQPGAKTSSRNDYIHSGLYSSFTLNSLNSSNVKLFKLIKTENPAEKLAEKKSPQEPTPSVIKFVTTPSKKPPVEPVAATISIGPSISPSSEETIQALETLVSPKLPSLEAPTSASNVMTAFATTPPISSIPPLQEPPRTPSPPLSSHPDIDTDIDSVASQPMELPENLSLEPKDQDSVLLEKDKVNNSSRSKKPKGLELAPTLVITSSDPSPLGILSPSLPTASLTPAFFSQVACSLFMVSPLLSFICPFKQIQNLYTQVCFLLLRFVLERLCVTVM
# In short: as §1
# ETV2 = molecular target: T10, ETV2 (Homo sapiens, UniProt O00321 1-342); settings: protein: recombinant; tags: N-terminal GST; dsDNA, one strand shown
# T10 sequence: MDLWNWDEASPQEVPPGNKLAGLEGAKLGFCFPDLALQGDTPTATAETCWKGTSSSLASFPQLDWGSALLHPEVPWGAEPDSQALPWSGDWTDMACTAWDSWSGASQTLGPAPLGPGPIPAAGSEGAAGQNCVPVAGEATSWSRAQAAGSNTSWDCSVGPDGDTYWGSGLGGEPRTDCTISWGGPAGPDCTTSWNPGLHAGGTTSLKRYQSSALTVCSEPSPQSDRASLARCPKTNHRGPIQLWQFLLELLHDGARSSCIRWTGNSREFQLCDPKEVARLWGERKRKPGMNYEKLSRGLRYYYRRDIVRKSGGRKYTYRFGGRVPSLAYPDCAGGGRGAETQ
# In short: as §1
# ELF3 = molecular target: T11, ELF3 (Homo sapiens, UniProt P78545 1-371); settings: protein: recombinant; tags: N-terminal GST; dsDNA, one strand shown
# T11 sequence: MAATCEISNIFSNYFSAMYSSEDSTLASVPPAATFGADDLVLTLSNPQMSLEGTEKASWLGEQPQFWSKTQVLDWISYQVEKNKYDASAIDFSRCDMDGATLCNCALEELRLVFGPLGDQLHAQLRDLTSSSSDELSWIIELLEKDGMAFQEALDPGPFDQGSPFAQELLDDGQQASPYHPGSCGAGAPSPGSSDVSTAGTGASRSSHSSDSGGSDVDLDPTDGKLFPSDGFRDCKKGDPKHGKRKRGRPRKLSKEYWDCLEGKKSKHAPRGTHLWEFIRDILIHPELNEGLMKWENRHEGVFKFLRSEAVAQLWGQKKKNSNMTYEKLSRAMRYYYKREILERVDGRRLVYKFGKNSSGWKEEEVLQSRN
# In short: as §1
# CRX = CRX (Homo sapiens, UniProt O43186 1-299); settings: protein: recombinant; tags: N-terminal GST; dsDNA, one strand shown
# In short: as §1
# ETV1 = ETV1 (Homo sapiens, UniProt P50549 1-477); settings: protein: recombinant; tags: N-terminal GST; dsDNA, one strand shown
# In short: as §1
# HSF1, sequence (Q00613 whole entry): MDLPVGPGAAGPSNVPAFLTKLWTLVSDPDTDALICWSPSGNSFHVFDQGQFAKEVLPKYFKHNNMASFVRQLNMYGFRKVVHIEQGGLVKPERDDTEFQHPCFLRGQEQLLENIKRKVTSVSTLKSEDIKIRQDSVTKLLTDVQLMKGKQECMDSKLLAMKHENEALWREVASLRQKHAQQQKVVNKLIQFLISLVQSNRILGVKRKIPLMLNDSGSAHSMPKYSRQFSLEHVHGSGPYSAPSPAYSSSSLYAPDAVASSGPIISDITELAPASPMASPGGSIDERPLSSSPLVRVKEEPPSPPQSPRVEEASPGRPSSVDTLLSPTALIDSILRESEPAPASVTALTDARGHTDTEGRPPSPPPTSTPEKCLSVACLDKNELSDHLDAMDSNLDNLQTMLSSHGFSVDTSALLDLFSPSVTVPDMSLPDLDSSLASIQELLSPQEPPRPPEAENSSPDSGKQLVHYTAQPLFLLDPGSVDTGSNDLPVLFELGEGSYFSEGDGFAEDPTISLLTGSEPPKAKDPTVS
# ETV5, sequence (P41161 whole entry): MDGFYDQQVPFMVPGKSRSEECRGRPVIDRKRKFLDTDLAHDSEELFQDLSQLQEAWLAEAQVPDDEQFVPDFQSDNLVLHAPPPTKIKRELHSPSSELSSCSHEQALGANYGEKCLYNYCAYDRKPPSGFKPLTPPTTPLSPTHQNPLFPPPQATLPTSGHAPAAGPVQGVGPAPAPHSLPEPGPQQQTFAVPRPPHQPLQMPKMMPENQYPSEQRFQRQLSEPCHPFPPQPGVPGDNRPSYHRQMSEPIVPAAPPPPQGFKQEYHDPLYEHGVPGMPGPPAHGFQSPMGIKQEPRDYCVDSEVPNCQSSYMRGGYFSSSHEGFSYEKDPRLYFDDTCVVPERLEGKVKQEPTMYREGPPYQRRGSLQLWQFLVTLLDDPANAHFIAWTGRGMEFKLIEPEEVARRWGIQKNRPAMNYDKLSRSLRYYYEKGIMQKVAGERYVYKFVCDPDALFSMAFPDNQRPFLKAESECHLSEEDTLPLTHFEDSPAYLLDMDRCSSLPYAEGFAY
# SPIB, sequence (Q01892 whole entry): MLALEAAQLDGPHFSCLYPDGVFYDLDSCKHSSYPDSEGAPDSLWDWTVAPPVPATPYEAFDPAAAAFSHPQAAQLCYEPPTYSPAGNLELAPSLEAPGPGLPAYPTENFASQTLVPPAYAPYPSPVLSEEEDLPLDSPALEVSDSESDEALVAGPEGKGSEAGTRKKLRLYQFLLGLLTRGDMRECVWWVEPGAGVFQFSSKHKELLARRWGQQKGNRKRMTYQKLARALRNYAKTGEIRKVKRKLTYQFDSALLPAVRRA
# ELF1, sequence (P32519 whole entry): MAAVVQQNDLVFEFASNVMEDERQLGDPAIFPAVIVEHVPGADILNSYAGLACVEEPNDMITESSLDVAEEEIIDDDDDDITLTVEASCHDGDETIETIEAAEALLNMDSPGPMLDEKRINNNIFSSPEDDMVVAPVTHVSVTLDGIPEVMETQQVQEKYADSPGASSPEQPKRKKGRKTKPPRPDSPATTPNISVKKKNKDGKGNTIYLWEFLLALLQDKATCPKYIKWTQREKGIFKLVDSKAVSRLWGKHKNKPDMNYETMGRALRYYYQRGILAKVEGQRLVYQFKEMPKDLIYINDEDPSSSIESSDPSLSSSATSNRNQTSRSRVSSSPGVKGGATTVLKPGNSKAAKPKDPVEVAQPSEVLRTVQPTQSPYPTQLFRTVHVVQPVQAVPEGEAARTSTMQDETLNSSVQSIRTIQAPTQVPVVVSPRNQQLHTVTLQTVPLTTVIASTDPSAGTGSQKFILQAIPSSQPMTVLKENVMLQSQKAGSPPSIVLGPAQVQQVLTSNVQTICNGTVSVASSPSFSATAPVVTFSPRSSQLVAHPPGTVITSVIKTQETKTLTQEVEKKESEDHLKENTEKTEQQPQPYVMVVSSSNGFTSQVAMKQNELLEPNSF
# ELF4, sequence (Q99607 whole entry): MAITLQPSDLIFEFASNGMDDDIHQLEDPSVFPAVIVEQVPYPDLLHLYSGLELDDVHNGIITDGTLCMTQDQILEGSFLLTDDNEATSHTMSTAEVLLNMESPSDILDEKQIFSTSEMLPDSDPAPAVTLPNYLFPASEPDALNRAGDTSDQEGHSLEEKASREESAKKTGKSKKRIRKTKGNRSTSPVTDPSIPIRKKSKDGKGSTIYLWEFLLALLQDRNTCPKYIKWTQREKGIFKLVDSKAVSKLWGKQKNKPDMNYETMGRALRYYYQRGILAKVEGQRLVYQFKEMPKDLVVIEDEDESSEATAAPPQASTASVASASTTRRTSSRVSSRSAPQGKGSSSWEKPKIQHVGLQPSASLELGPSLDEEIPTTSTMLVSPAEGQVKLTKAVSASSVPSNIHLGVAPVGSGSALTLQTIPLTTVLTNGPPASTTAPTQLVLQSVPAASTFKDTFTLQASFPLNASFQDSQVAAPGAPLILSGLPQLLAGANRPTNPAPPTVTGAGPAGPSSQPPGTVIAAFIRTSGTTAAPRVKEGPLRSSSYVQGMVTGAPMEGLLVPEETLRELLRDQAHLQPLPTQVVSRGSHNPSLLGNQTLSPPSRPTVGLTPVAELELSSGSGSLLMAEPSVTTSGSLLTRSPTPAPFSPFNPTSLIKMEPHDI
# ETV1, sequence (P50549 whole entry): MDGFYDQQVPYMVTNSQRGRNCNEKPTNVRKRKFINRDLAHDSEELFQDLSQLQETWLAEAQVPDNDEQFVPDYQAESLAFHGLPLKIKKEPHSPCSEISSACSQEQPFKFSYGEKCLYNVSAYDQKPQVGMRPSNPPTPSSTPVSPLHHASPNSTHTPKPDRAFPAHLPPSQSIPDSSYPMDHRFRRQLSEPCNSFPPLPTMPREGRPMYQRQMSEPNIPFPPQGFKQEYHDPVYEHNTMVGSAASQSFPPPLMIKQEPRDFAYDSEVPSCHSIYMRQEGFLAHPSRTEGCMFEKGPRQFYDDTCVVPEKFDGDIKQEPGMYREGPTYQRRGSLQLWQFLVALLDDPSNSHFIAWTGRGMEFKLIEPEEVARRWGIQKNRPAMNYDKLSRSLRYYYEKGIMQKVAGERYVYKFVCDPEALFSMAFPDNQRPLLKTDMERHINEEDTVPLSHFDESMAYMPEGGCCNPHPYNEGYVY
# CRX, sequence (O43186 whole entry): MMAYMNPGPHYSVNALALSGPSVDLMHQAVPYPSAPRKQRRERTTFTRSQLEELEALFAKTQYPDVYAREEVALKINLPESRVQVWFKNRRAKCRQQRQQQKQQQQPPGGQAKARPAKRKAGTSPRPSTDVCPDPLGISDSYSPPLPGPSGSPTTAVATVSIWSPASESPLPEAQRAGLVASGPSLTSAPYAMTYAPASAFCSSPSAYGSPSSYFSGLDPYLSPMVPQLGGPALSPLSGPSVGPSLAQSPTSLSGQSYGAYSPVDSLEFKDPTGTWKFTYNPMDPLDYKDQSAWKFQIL
sequence,measurement,setting,value
CTAGCA,binding signal,FLI1,"1.28 fold enrichment (6-mer frequency, TF over GST control)"
same,binding signal,ELK1,"1.26 fold enrichment (6-mer frequency, TF over GST control)"
same,binding signal,GABPA,"1.2 fold enrichment (6-mer frequency, TF over GST control)"
same,binding signal,ERG,"1.18 fold enrichment (6-mer frequency, TF over GST control)"
same,binding signal,ELF1,"1.26 fold enrichment (6-mer frequency, TF over GST control)"
same,binding signal,EHF,"1.23 fold enrichment (6-mer frequency, TF over GST control)"
same,binding signal,SPI1,"1.14 fold enrichment (6-mer frequency, TF over GST control)"
same,binding signal,SPIB,"1.24 fold enrichment (6-mer frequency, TF over GST control)"
same,binding signal,ELK3,"1.33 fold enrichment (6-mer frequency, TF over GST control)"
same,binding signal,FEV,"1.27 fold enrichment (6-mer frequency, TF over GST control)"
same,binding signal,ETV5,"1.25 fold enrichment (6-mer frequency, TF over GST control)"
same,binding signal,HSF1,"2.11 fold enrichment (6-mer frequency, TF over GST control)"
same,binding signal,SPIC,"1.11 fold enrichment (6-mer frequency, TF over GST control)"
same,binding signal,ELF4,"1.3 fold enrichment (6-mer frequency, TF over GST control)"
same,binding signal,ELK4,"1.25 fold enrichment (6-mer frequency, TF over GST control)"
same,binding signal,ETV2,"1.35 fold enrichment (6-mer frequency, TF over GST control)"
same,binding signal,ELF3,"1.21 fold enrichment (6-mer frequency, TF over GST control)"
same,binding signal,CRX,"1.34 fold enrichment (6-mer frequency, TF over GST control)"
same,binding signal,ETV1,"1.24 fold enrichment (6-mer frequency, TF over GST control)"
